Screens (PubChem)
Most compounds without a hit are left out; they make up all but 4.7% or so of the library.
D1 PAM – human D1 dopamine receptor positive modulation. HEK293 TREx D1 cells, calcium flux, dopamine EC20 potentiation. potentiation, % at 10 µM. 360,000 tested, 0.036% active; in the data active = potentiation above about 30%
Target sequence (P21728 whole entry, looked up): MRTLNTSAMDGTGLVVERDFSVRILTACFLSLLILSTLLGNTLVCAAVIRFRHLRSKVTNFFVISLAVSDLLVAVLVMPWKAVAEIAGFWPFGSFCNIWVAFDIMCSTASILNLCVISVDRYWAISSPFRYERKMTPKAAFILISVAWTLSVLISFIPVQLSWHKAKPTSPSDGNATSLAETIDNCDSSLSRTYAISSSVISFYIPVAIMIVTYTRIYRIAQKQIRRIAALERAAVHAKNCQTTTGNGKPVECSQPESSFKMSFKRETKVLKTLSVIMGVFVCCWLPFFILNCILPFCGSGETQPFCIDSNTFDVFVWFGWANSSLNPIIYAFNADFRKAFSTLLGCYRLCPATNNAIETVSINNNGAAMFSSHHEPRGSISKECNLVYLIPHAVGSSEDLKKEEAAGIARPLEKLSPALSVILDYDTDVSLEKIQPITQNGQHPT
TRHR PAM – allosterically enhances the human TRH receptor | TRHR cells, fluo-8 calcium fluorescence, EC20 TRH enhancement | 360,000 tested, 0.66% active | AID 493056 | enhancement, % at 2 µM; in the data active = enhancement above about 30%
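Enhancer read-out: after compound pinning and an initial kinetic agonist-mode read, an EC20 of TRH (10 nM final) was injected and fluo-8 calcium signal (Ex 480/Em 530) followed at 1 s/cycle for 100 cycles in TRHR-expressing cells.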
D1 ag – activates the human D1 dopamine receptor | P21728 | HEK293 T-REx D1 cells, calcium flux, agonist mode | activation, % at 2 µM | 360,000 tested, 1% active | AID 504660
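Agonism was scored from calcium flux recorded over 180 s (1 read/s) after pintool compound addition, following a 10-cycle baseline. Cells were inducible force-coupled HEK293 TREx D1, plated overnight at 30 C and loaded with no-wash calcium dye.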
TRHR ag – agonists of human TRH receptor; TRHR cells, calcium flux fluo-8, FDSS agonist mode; activation, % at 2 µM; P34981; AID 493084; 360,000 tested, 0.18% active
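Read-out: compound-evoked intracellular calcium rise in TRHR cells, fluo-8 dye, kinetic FDSS fluorescence at 1 s/cycle following a 10-cycle baseline. Cells cultured overnight before dye loading (30 min–1.5 h, RT).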
D1 antagonist – antagonists of human D1 dopamine receptor | P21728 | HEK293 TREx D1 cells, calcium flux, dopamine EC80; hits give low values | activity change, negative = inhibition, % at 10 µM | 360,000 tested, 3.2% active; in the data active = activity change below about -30%
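Allosteric or orthosteric antagonism assessed as attenuation of the calcium response to EC80 dopamine, added 180 s after compound, in induced HEK293 Trex D1 cells loaded with no-wash calcium dye.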
Numbers stand for hits; – = inactive; · = no result given; ! = not confirmed by another sample. Cut-off read from the data, not from the text of the source, unless noted: active = activation above about 30%; inactive = the rest.

SMILES | D1 PAM | TRHR PAM | D1 ag | TRHR ag | D1 antagonist
CCN(CC)C(=O)c1ccc2c(c1)N(Cc1c(F)cccc1Cl)C(=O)c1ccccc1S2 | – | – | – | – | –
CN1CCN(C(=O)c2ccc(CSc3ccc(Cl)cc3)cc2)CC1 | – | – | – | – | -30.2
Cc1cc(=O)[nH]c2nnc(SCC(=O)N3CC(C)OC(C)C3)n12 (configuration not stated) | – | – | – | – | –
COc1ccc(NC(=O)c2cc3c([nH]c2=O)CC(c2ccccc2)CC3=O)cc1 (configuration not stated) | – | – | – | – | –
COc1ccc(Cl)cc1NC(=O)C(C)OC(=O)C1=NNC(=O)CC1 (configuration not stated) | – | – | – | – | -66
Cc1c(C(=O)NCC2COc3ccccc3O2)oc2ccc(S(=O)(=O)N3CC(C)CC(C)C3)cc12 (configuration not stated) | – | – | – | – | -31
O=C(Cn1cc(SCc2ccc(C(F)(F)F)cc2)c2ccccc21)N1CCCCC1 | – | – | – | – | –
N=c1c2c3c(sc2ncn1Cc1ccco1)CCCCC3 | – | – | – | – | -35
COc1ccc([C@]23Cc4ccccc4C(O2)C2=C(CC4(CCCCC4)OC2=O)O3)cc1 | – | – | – | – | –
NC(=O)C1CCN(CC(=O)Nc2ccccc2Sc2ccccc2)CC1 | – | – | – | – | –
O=C1OC[C@H](Cc2ccc3c(c2)OCO3)/C1=C\c1ccc2c(c1)OCO2 | – | – | – | – | -33
S=C(NCc1ccccc1)N1CCN(c2ccccc2)CC1 | – | – | – | – | -31
O=C(Nc1ccc2snnc2c1)N1CCSCC1 | – | – | – | – | –
COc1cc(OC)cc(C(=O)NC(=S)Nc2ccc(N3CCCC3)cc2)c1 | – | – | – | – | -34.9
Cc1cc(C)cc(NC(=O)CCNC(=O)c2ccc([N+](=O)[O-])cc2)c1 | – | – | – | – | –
Cc1cccc(-n2c3nc(=O)[nH]c(=O)c-3cc3ccc(Cl)cc32)c1C | – | – | – | – | –
S=C(NCc1ccc(Cl)cc1Cl)Nc1ccccc1 | – | – | – | – | -31.1
Clc1ccc(CCNC(c2ccc(Cl)cc2)c2nnc(-c3ccccc3)o2)cc1 (configuration not stated) | – | – | 35.4 | – | –
CN(CCOc1ccccc1)C(=O)C1CCN(C(=O)c2ccc(Cl)cc2)CC1 | – | – | – | – | –
CCOC(=O)N1CCc2c(sc3c2c(=O)n(CCc2ccccc2)c(=O)n3Cc2cc(C)ccc2C)C1 | – | – | – | – | -50.9
CCOc1ccc(-c2cc(NC(=O)Nc3ccccc3Cl)c(C(=O)OC)s2)cc1 | – | – | – | – | –
CNC(=O)C(=O)NCCC1CCCCN1S(=O)(=O)c1cccs1 (configuration not stated) | – | – | – | – | –
COc1ccccc1N1CCN(C(=O)CSc2nnnn2C2CC2)CC1 | – | – | – | – | –
CSc1ccc(/C=C/C(=O)OCC(=O)N2CCN(S(=O)(=O)c3ccc(C)cc3C)CC2)cc1 | – | – | – | – | -33
COc1ccc(-c2noc(N3CCC(C(=O)Nc4ccc(OC)cc4OC)CC3)n2)cc1 | – | – | – | – | -31.4
SMILES | D1 PAM | TRHR PAM | D1 ag | TRHR ag | D1 antagonist
CCOc1ccc(NC(=O)CN2CCN(CC(=O)Nc3ccc(Cl)c(C(F)(F)F)c3)CC2)cc1 | – | 36 | – | – | –
COc1ccc2oc(=O)cc(CN3CCN(C(=O)c4ccccc4F)CC3)c2c1 | – | – | – | – | –
CCOc1ccccc1CNC(=O)c1cc2n(n1)CCCN(Cc1ccc(C)cc1)C2=O | – | – | – | – | –
CC(C)c1ccc2oc(-c3ccc(Cl)c(NC(=O)c4cccs4)c3)nc2c1 | – | – | – | – | –
CCC(C)n1c(NC(=O)c2ccccc2)c(C#N)c2nc3ccccc3nc21 (configuration not stated) | – | – | – | – | –
N#Cc1ccc(S(=O)(=O)N2CCN(Cc3cccs3)CC2)cc1 | – | – | – | – | -63.6
O=C(Nc1ccc(N2CCN(Cc3ccccc3)CC2)cc1)c1ccco1 | – | – | – | – | -30
O=C(COC(=O)c1ccc([N+](=O)[O-])cc1)Nc1ccc(Cl)cn1 | – | – | – | – | -37.0
COc1cc2c(cc1OC)C(c1cccs1)N(C(=O)C(C)C)CC2 (configuration not stated) | – | – | – | – | -78
COc1ccccc1CCN=C(N)NS(=O)(=O)c1ccc(F)cc1 | – | – | – | – | –
CCOC(=O)c1c(C)[nH]c(C(=O)N/N=C/c2ccc(Br)cc2)c1C | – | – | – | – | -40
COc1ccc(N2CCN(CCCNC(=O)c3ccc4nc(Cc5ccccc5)oc4c3)CC2)cc1 | – | – | – | – | –
O=C(COC(=O)c1cc[n+]([O-])cc1)Nc1ccc(Br)cc1 | – | – | – | – | –
CC(Oc1ccccc1Cl)C(=O)Nc1ccc(S(=O)(=O)N2CCCC2)cc1 (configuration not stated) | – | 34 | – | – | –
CC(Cc1ccccc1)NC(=O)c1cc2ccccc2o1 (configuration not stated) | – | – | 48 | – | –
CCc1ccc(NC(=O)CC2C(=O)N(c3cccc(C)c3)C(=O)N2CCC(C)C)cc1 (configuration not stated) | – | – | – | – | –
Cn1cc(CN2CCN(c3ccc(Cl)cn3)CC2)c(-c2ccccc2F)n1 | – | – | – | – | –
C/C(=N\NC(=O)c1cc(C)nc2ccccc12)c1ccncc1 | – | – | – | – | -43
CCCCCn1c(-c2ccc(OC)c(OC)c2)nc2ccccc21 | – | – | 57.2 | – | -46.6
NS(=O)(=O)c1ccc(CCNC(=O)CNCCc2ccccc2)cc1 | – | – | – | – | –
CCOC(=O)Cc1csc(NC(=O)Nc2cccc(OC)c2)n1 | – | – | – | – | -33.2
CCCN(CCC)CC(O)Cn1cc(/C=C/C(=O)c2ccccc2)c2ccccc21 (configuration not stated) | – | – | 73 | – | -31
O=C(Nc1cccc(F)c1)c1ccc(S(=O)(=O)N2CCCCC2)cc1 | – | – | – | – | -43
CC(=O)Nc1ccc(S(=O)(=O)N2CCN(Cc3cccs3)CC2)cc1 | – | – | – | – | -39.4
Oc1ccc(CNCc2ccc3c(c2)OCO3)c2cccnc12 | – | – | – | – | –
